Only some compounds are listed: those with a hit (about 19% of all), similar ones and a draw of the others.
KB-3-1 cytotox = kills parental KB-3-1 adenocarcinoma cells | Potency, µM (top dose mostly 46.1 µM), hits mostly cytotoxic | 1.4% of 400,000 active | KB-3-1 viability, CellTiter-Glo ATP luminescence, 72 h; also: nearly all actives have a fitted effect of over 60% in size
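Multi-concentration cytotoxicity screen in KB-3-1 cells grown in DMEM lacking phenol red with 10% FBS. After 72 h at 37 °C with compound, ATP-dependent luminescence was recorded.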
KB-V1 cytotox = kills drug-selected multidrug resistant KB-V1 cells; AID 1347076; 3.4% of 400,000 active; Potency, µM (doses to about 46.1 µM), most hits filed as cytotoxic; KB-V1 MDR cells viability, CellTiter-Glo, 72 h; also: nearly all actives have a fitted effect of over 60% in size
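Cells of the MDR subline KB-V1 are plated, dosed with compound at multiple concentrations, and incubated 72 h at 37 degrees C; CellTiter-Glo is then added and luminescence read after 10 min.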
DT40 TDP1 no CPT = qHTS for Inhibitors of human tyrosyl-DNA phosphodiesterase 1 (TDP1): qHTS in cells in absence of CPT. 15% of 420,000 active. AID 686978, 2013. DT40 Tdp1-/- hTDP1 cells, no CPT, ATP luminescence, 48 h. Potency, µM (highest dose often 46.2 µM), most hits filed as inhibitors; also: nearly all actives have a fitted effect of over 55% in size
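Camptothecin absent (DMSO only). Human TDP1-complemented DT40 knockout cells, 400 cells/well, 37 °C for minimum 48 hr; ATP measured via CellTiter-Glo, 30 min dark incubation, luminescence.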
TDP1 cell CPT = growth inhibition of DT40 Tdp1-/-;hTDP1 cells with camptothecin (screen for TDP1 inhibitors); chicken DT40 Tdp1-/-;hTDP1 cells + 20 nM CPT, ATP luminescence, 48 h; Potency, µM (titrated, usually from 46.2 µM), usual class: inhibitors; 12% of 420,000 active; AID 686979; also: nearly all actives have a fitted effect of over 55% in size
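Cell growth measured by CellTiter-Glo luminescence after a minimum 48 h, 37 C compound exposure with 20 nM CPT in Tdp1-knockout DT40 cells stably expressing hTDP1, seeded 400/well; qHTS titration format.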
HT1080 IDH1KD tx = HT-1080 IDH1 knockdown cell toxicity (counter line). HT-1080 IDH1 knockdown viability, ATP luminescence, 48 h. Potency, µM (series often up to 46.1 µM), actives largely listed as cytotoxic. 2% of 360,000 active. AID 686971
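CellTiter-Glo luminescence after 48 h compound exposure at 37 degrees C of IDH1-knockdown HT-1080 cells in 5% FBS RPMI. %Activity scaled between DMSO wells and cell-free media wells, with curves fitted and assigned curve classes.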
HT1080-NT tox = kills 2HG-producing HT-1080-NT fibrosarcoma cells | HT-1080-NT fibrosarcoma viability, CellTiter-Glo ATP luminescence, 48 h | Potency, µM (doses to about 46.1 µM), usual class: cytotoxic | 1.6% of 360,000 active;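 also: NT is the 2HG producing partner of a matched IDH1 knockdown line; nearly all actives have a fitted effect of over 55% in size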
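Fibrosarcoma NT cells, 750 per well in 5% FBS RPMI, were exposed to compound for 48 hours. Viability: CellTiter-Glo luminescence.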
Hits are given with their value; 0 = inactive; ? = inconclusive; - = not tested or not shown; ! = not active in a repeat; [ ] = remark or other dose. Calls follow the shape of the dose curve; as a rule, active = well fitted curve in the direction sought with a large enough effect; inconclusive = small, poorly fitted or top-dose-only effect, or another doubt; inactive = no such curve, though single readings can be large; an effect the other way counts as inactive or inconclusive.

SMILES	KB-3-1 cytotox	KB-V1 cytotox	DT40 TDP1 no CPT	TDP1 cell CPT	HT1080 IDH1KD tx	HT1080-NT tox
C/C(=C\[C@@H](N)C(=O)O)CP(=O)(O)O	-	-	0	0	-	-
Nc1cc(Cl)c2nonc2c1[N+](=O)[O-]	16.4µM	?	0.651µM	0.731µM	11.6µM	7.31µM
C=C1C2C[C@]3(C4CC5[C@@]6(C)CC[C@H](O)[C@@]5(C3CC2=O)C4[N+]([O-])(CC)C6)[C@@H]1O (stereo not given in full)	-	-	0[9.04 µM]	0[9.04 µM]	-	-
Cc1c(C)c2c(c(C)c1OC(=O)CCC(=O)OCCO)CC[C@@](C)(CCC[C@H](C)CCC[C@H](C)CCCC(C)C)O2	-	-	?	11µM	-	-
C1CCC(NC2CCCCC2)CC1	0	0	0	0	0	0
COC(=O)C1=C(C(=O)OC)C2c3ccccc3C1c1ccccc12	0	15µM	?	?	0	0
CC(C)(C)C(=O)N1Cc2ccccc2-n2nncc2C1	0	0	0	?	0	0
Cn1ncc2c(NCc3ccc(F)cc3)ncnc21	0	0	?	?	-	-
C[C@]12CCC3C(CC[C@@H]4C[C@H](O)CC[C@]34C)C1CCC2=O (stereo not given in full)	0	0	?	?	0	0
Cc1ccc(S(=O)(=O)N2CCCCC2)cc1NC(=O)CN1CC=C(c2ccccc2)CC1	?	6.51µM	5.17µM	8.2µM	0	0
O=C1CN=C(c2ccccc2)c2c(sc3c2CCCC3)N1	0	?	?	?	23µM	?
COC(=O)N(c1ccccc1)P(=O)(Oc1ccccc1)Oc1ccccc1	0	0	?	0	0	0
CCCOP(=O)(OCCC)C(Nc1cccc(C(F)(F)F)c1)c1ccc(C)cc1 (stereo not given)	?	11.6µM	23.1µM	?	?	?
Nc1nonc1C(=O)N/N=C/c1ccc([N+](=O)[O-])o1	0	0	9.2µM	7.3µM	18µM	?
CC(C)c1ccc(C(O)P(=O)(OCc2ccccc2)c2ccc(N(C)C)cc2)cc1 (stereo not given)	0	0	25.9µM	?	0	0
CN(Cc1ccccc1)C(=O)Cn1c(=O)oc2cc(S(=O)(=O)NCc3ccccc3)ccc21	0	0	21µM	15µM	0	0
CCOC(=O)[C@]12Cc3cc(C)ccc3[C@H]1N(Cc1ccccc1)C(=O)c1cc(F)c(F)cc12	3.26µM	0	14.6µM	20.6µM	?	?
Cc1onc(-c2ccccc2)c1C(=O)Nc1ccc(S(=O)(=O)N2CCCC2)cc1	0	0	0	?	0	0
O=C1NC(=O)N(Cc2ccc(F)cc2)C(=O)/C1=C\c1ccc(N2CCCC2)cc1	0	0	0	0	0	0
c1ccc(-c2ccc(-c3n(-c4ccccn4)c4ccccc4[n+]3-c3ccccn3)cc2)cc1	0	?	8.2µM	5.8µM	?	?
CCC(=Nc1ccc2c(c1)CCC2)c1c(O)n(C2CCCCC2)c(=O)[nH]c1=O	0	0	18.4µM	29.1µM	0	0
CCN(CC)CCC(=O)O[C@H]1CC[C@]2(C)C3CC[C@@]4(C)C(CC[C@]4(C)O)C3CC[C@H]2C1 (stereo not given in full)	0	0	?	?	0	0
CCCCCCC[n+]1ccc(-c2cc[n+](CCCCCCC)cc2)cc1	?	0	0.651µM	0.651µM	?	?
C[n+]1ccc(-c2cc[n+](C)cc2)cc1	0	0	0	0	0	?
O=C(COc1ccccc1)N1CCN(CC2CC=CCC2)CC1 (stereo not given)	0	0	0	0	0	0
SMILES	KB-3-1 cytotox	KB-V1 cytotox	DT40 TDP1 no CPT	TDP1 cell CPT	HT1080 IDH1KD tx	HT1080-NT tox
CCc1ccccc1NC(=O)C(CC)Oc1ccccc1-c1nnc(-c2ccccc2)o1 (stereo not given)	14.6µM	?	5.17µM	5.8µM	-	-
COc1ccc(CN2Cc3cc(N4CCOCC4)ccc3-n3nncc3C2)cc1	0	0	?	21µM	0	0
Cc1cc(OCC(=O)N2CCC(C(=O)O)CC2)c2c3c(c(=O)oc2c1)CCC3	0	0	0	0	0	0
CCOC(=O)[C@]12Cc3cc(OC)ccc3[C@H]1N(Cc1ccccc1)C(=O)c1ccccc12	?	?	11.2µM	?	0	0
Cc1cccc(Cn2cc(C=O)c3ccccc32)c1	18µM	0	?	?	?	0
COc1ccc(CN2C(=O)NC(=O)/C(=C\c3ccco3)C2=O)cc1	0	0	?	?	0	0
CN(C)c1ccc([P+](=O)c2ccc(N(C)C)cc2)cc1	0	?	20.6µM	?	0	0
O=C(CC1CCCCC1)N1CCC(c2nc(-c3ccc(S(=O)(=O)N4CCCC4)cc3)no2)CC1	0	14.6µM	8.2µM	20.6µM	0	0
N#Cc1ccc(Cn2cc(C=O)c3ccccc32)cc1	0	0	0	0	0	0
COc1ccc(CCNCc2ccc(F)cc2)cc1OC	0	0	0	0	0	0
O=C(COc1ccccc1[N+](=O)[O-])N1CCN(CCc2ccccn2)CC1	0	0	0	0	-	-
N#Cc1ccc(NC(=O)CN2CCN(C(=O)c3cccs3)CC2)cc1Cl	0	?	16.4µM	?	0	0
O=c1c2cc(N3CCOCC3)ccc2[nH]c(=S)n1Cc1ccc(Cl)cc1	0	21µM	15µM	21µM	0	0
COc1cc(C2Nc3c(C)cc(C)cc3-c3cc(C)nn32)cc(OC)c1O (stereo not given)	?	?	4.11µM	5.8µM	-	-
CN(C)c1ccc([N+](=O)[O-])c([N+](=O)[O-])c1	0	0	?	?	0	0
COc1cc(CN=C(C)c2c(O)n(C3CCCCC3)c(=O)[nH]c2=O)cc(OC)c1	0	?	23.1µM	?	?	0
CCOC(=O)c1c(C)[nH]c(C)c1S(=O)(=O)N1CCC(C(=O)N2CCN(c3cccc(Cl)c3)CC2)CC1	0	?	?	?	-	-
O=S(=O)(c1ccccc1)C1CN1c1c(F)c(F)c(F)c(F)c1F (stereo not given)	0	0	?	0	0	0
C[C@@H]1CN([C@H](C)CO)C(=O)CCCn2nncc2CO[C@@H]1CN(C)C(=O)Oc1ccccc1	0	0	0	?	0	0
C/C(O)=C1\C(=O)[C@@H]2[C@H]3c4c[nH]c5cccc(c45)C[C@H]3C(C)(C)N2C1=O	-	-	8.31µM	10.5µM	-	-

Screening results: PubChem BioAssay, National Center for Advancing Translational Sciences (NCATS)
